Compound activity as filed in PubChem BioAssay.
SARS 3CLpro inh – SARS-CoV 3CLpro protease inhibitors, primary screen, biochemical, quenched FRET; inhibition, % at 6 µM; 290,000 compounds, 0.14% hits; AID 1706, 2009; recombinant SARS-CoV 3CLpro, quenched FRET peptide cleavage; in the data active = inhibition above about 12%
Mtb hypoxia rep – PubChem AID 1159583 | M. tuberculosis hypoxia-regulated fluorescent reporter, fluorescence | fluorescence inhibition, % (no concentration beside the values) | 300,000 compounds, 0.1% hits; in the data active = fluorescence inhibition mostly above about 23%, no sharp cut-off; inactive = mostly below about 17%
SSB-PriA inh – inhibitors of Klebsiella pneumoniae PriA binding to SSB C-terminal tail, primary screen, biochemical, AlphaScreen | PriA–SSB C-terminal tail interaction (Klebsiella pneumoniae) | AlphaScreen SSBct-PriA binding, biotinylated peptide | inhibition, % at 33 µM | 430,000 compounds, 0.6% hits | AID 1272365, 2023; in the data active = inhibition mostly above about 37%, no sharp cut-off; inactive = mostly below about 20%;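 also: plate controls were negative control peptide for no effect and reference peptide for full effect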
DUSP3 inh – VHR1 phosphatase inhibitors, primary screen, biochemical, absorbance, uHTS; Dual specificity protein phosphatase 3 (Homo sapiens), P51452; recombinant VHR phosphatase, pNPP absorbance; inhibition, % at 13.3 µM; 290,000 compounds, 0.52% hits; in the data active = inhibition above about 50%
Target sequence (P51452 whole entry, looked up): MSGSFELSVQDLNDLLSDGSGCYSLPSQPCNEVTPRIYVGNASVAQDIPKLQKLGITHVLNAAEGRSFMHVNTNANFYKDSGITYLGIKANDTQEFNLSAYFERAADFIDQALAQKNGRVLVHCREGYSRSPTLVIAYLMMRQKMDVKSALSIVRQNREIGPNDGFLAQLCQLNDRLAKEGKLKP
CCHF vOTU inh-1 – CCHFV vOTU protease inhibitors, primary screen, biochemical, Pep-AMC substrate, fluorescence; Crimean-Congo hemorrhagic fever virus L polyprotein viral ovarian tumor (vOTU) protease …; 370,000 compounds, 0.55% hits; inhibition, % at 11.5 µM; AID 651958, 2012; also: 0% = vehicle wells with enzyme and 100% = no enzyme wells
CCHF vOTU inh-2 – CCHFV vOTU protease inhibitors, confirmation, biochemical, Pep-AMC substrate, fluorescence. 1,900 compounds, 17% hits. shares compounds with CCHF vOTU inh-1. Recombinant CCHFV vOTU. inhibition, % at 11.5 µM
Active calls of the source: *; / = not tested or not shown. In the library only some 1.3% were active in any assay of this set; here they are far more common. Rule as the data show it, unless noted: active = inhibition above about 30%; inactive = the rest.

SMILES | SARS 3CLpro inh | Mtb hypoxia rep | SSB-PriA inh | DUSP3 inh | CCHF vOTU inh-1 | CCHF vOTU inh-2
Nc1[nH][nH]c(=O)c1N=Nc1cccc(Cl)c1 | 0 | 12 | 17 | 30 | 32* | 11
Cc1cnc(C(=O)Nc2c(-c3ccccc3)[nH][nH]c2=O)cn1 | / | / | / | / | 21 | /
Cc1ccc(Cc2c(-c3cccc(Br)c3)nc3ccc(Cl)cn23)cc1 | / | / | / | / | 40* | -5
C=c1c(=C2N=C(c3ccc(C)cc3)NO2)oc2ccc(S(=O)(=O)N(CC)CCCC)cc12 | / | / | -12 | / | / | /
Nn1cnnc1N/N=C\c1ccc(-c2ccccc2[N+](=O)[O-])o1 | 1 | / | / | 17 | 97* | 3
O=C(NCCCn1ccnc1)c1noc2c1CCc1ccccc1-2 | -2 | -5 | 1 | 12 | 39* | 22
COc1ccc(N=NC(=CO)C(=O)c2cccs2)cc1 | / | / | 9 | / | / | /
CCOc1ccc(-c2ccc(N3CCN(C(=O)c4sc(-c5ccccc5)nc4C)CC3)nn2)cc1 | / | / | -9 | / | / | /
Cc1ccc(NC(=O)c2sccc2SCc2cccc(C(F)(F)F)c2)cc1 | 8 | 16 | -60 | 12 | 40* | -1
CCC(=O)c1ccc(OCC(O)CN2CCN(c3cc(Cl)ccc3Cl)CC2)cc1 (stereo not given) | / | / | -3 | / | / | /
CC(=O)Nc1ccc(S(=O)(=O)NCC(=O)OCC(=O)N2CCc3ccccc32)cc1 | -5 | / | 5 | 23 | 30* | -15
CN(C)S(=O)(=O)c1ccc(C(=O)NCc2nn(C3CCCC3)c3c2CCCC3)cc1 | / | / | -7 | / | / | /
C(=N\Nc1ncnc2sc3c(c12)CCC3)/c1ccncc1 | -14 | / | / | 50* | 34* | -4
CC(C)(C)c1ccc(S(=O)(=O)NC(=O)C2(C)CCN2C(=O)C2(c3ccc(Cl)cc3)CC2)cc1 (stereo not given) | / | / | / | / | 31* | -4
O=C(O)c1ccc(Cl)c(S(=O)(=O)N(Cc2ccccc2)c2ccc(Cl)cc2)c1 | 8 | -8 | 8 | 2 | 31* | 14
COc1ccccc1-c1cccc(-c2nc(C(=O)N3CCCCC3)cc3c2[C@H](CCO)N(S(=O)C(C)(C)C)C3)c1 (stereo not given in full) | / | / | / | / | 3 | /
C=CCC(O)c1c(-c2ccccc2)nn(C)c1Cl (stereo not given) | -2 | 12 | -17 | 12 | 1 | /
CCSc1ccccc1C(=O)NC[C@H](OC)c1ccccc1OC | / | / | -25 | / | / | /
CCOc1ccc(-n2c(O)c(C=Nc3ccc(N(CC)CC)cc3)c(=O)[nH]c2=O)cc1 | 7 | 0 | 1 | 8 | -9 | /
NC(=O)c1ccccc1NC(=O)c1ncc(-c2ccc(Cl)cc2)o1 | / | / | -4 | / | / | /
CCCC(=O)NC1=C(Cl)C(=O)c2ccccc2C1=O | / | / | 6 | / | 93* | 83*
CC(O)(CNC(=O)c1ccoc1)c1cc2ccccc2o1 (stereo not given) | / | / | 1 | / | / | /
O=C(Nc1cccnc1)c1cccc(S(=O)(=O)Nc2cccc(Cl)c2)c1 | / | 17 | 1 | / | 13 | /
CCCCC[C@H](C)N1C[C@@H](COCc2ccccc2)Oc2cc(N3CC[C@H](O)C3)ccc2S1(=O)=O | / | / | / | / | 40* | 3
O=C(NCC(c1ccsc1)N1CCc2ccccc2C1)C(=O)Nc1ccc(F)cc1 (stereo not given) | / | / | 0 | / | / | /
COc1ccc(OCCNC(=O)N2CCN(Cc3ccccc3)CC2)cc1 | / | / | -8 | / | / | /
COc1cccc(-c2cc(NC=O)c3ncc(-c4cccc(C(=O)N(C)C)c4)n3c2)c1 | / | / | / | / | 31* | -11
Nc1ccc2cc3ccc(N)cc3nc2c1 | / | / | / | / | 53* | 30*
